We go through 93 molecules from PubChem BioAssay AID2314 (National Center for Advancing Translational Sciences (NCATS), 2010).

The campaign covered roughly 300,000 compounds. About 37,000 (12%) were called active. For the sample, actives were picked, then their nearest neighbours and some compounds at random. Values without a mark were called inactive. Rule as the data show it: active = max response mostly above about 13% (no sharp cut-off); inactive = mostly below about 14%.

This experiment can be described thus: Cycloheximide Counterscreen for Small Molecule Inhibitors of Shiga Toxin. Also: read at 38.3 µM for the half of the compounds with a filed dose; 0% is about no effect. The conditions noted are these: cell reporter, cycloheximide protein synthesis inhibition counterscreen; stronger effect = higher value. Background: Counterscreens check selectivity or assay interference.
Consider `C=CCNc1ncnc2ccc(Br)cc12`, for which the max response is -5.1%.
The figure for `COc1cccc(N(C(=O)c2ccn[nH]2)C2(C(=O)Nc3c(C)cccc3C)CCCCC2)c1` is -5.43%; for `CC(=O)Nc1ccc(/C(C)=N/NC(=O)CN(c2ccccc2Br)S(C)(=O)=O)cc1` it is 8.32%.
For `O=C(Nc1ccc(N2CCOCC2)cc1)c1ccc(-c2ccccc2[N+](=O)[O-])o1`, the max response is 21.5%.
The figure for `NC(=O)C1CCN(C(=O)CC2C(=O)NCCN2Cc2cccc(Oc3ccccc3)c2)CC1` (stereo not drawn) is -2.74%.
In the case of `Nc1ccc(C(=O)NCc2ccccc2)cc1` it was -1.11%; in that of `Fc1ccc2c(c1)C(c1cccnc1)=NNC(c1cccs1)=N2`, 14.7%; in that of `COc1ccc(NC(=O)C(=O)NCC(=O)Nc2cccc(C(F)(F)F)c2)cc1`, -1.93%.
Regarding `O=C(CCl)Nc1cccc(CP(=O)(c2ccccc2)c2ccccc2)c1`, the max response is -1.7%.
In the case of `CC(C)CC(=O)N1CCN(Cc2cccc(Cl)c2)CC1` it was -0.27%; in that of `Cc1cc(SCc2c(F)cccc2Cl)nc(=O)[nH]1`, 6.03%.
The figure for `CC1=NN(c2ccc(Cl)c(C(=O)O)c2)C(=O)/C1=C/c1ccc(-c2ccccc2[N+](=O)[O-])o1` is -3.39%.
The figure for `CCCCCn1c(=O)[nH]c2cc(C(=O)NCCCN3CCCCC3C)ccc2c1=O` (stereo not drawn) is -2.4%; for `COc1ccc(OC)c(C(O)c2nc3ccccc3n2C)c1` (stereo not drawn) it is -2.03%.
Take `COCC1CCN(C(=O)c2ccc3oc(Cc4ccccc4)nc3c2)C1` (stereo not drawn): the max response is 39.1% (active).
Turning to `N#Cc1cc([N+](=O)[O-])ccc1NCC1CCCO1` (stereo not drawn), the max response is -4.48%.
Regarding `O=C(NCc1ccccn1)[C@]1(C(F)(F)F)C[C@H](CCc2ccccc2)CCCO1`, the max response was -4.95%.
In the case of `Cc1cccnc1NC(=O)CSc1nnc(COc2ccc(C(C)C)cc2)n1C` it was -8.69%; in that of `Cn1c(CCN2CCCCCC2)nc2cc(NC(=O)Nc3ccccc3)ccc21`, 59.7% (active).
The figure for `COc1ccc(N(CC(=O)NCc2ccc(F)cc2)C(=O)CCC(=O)Nc2nccs2)cc1` is 2.82%; for `O=C(CCCOc1ccccc1)NCc1ccco1` it is 8.48%.
In the case of `Cc1cc(C(=O)N/N=C/c2cc([N+](=O)[O-])cc(C)c2O)n[nH]1` it was 4.92%; in that of `COc1ccc(-c2noc(C(C)NS(=O)(=O)c3ccc(NC(C)=O)cc3)n2)cc1` (stereo not drawn), -8.48%; in that of `Cc1cc(C(=O)OCC(=O)N2c3ccccc3NC(=O)C2(C)C)c(C)n1-c1ccccc1`, -2.79%.
As to `CC1(C(=O)NNC(=S)NCC2CCCO2)CC1(Cl)Cl` (stereo not drawn), the max response was -4.02%.
In the case of `O=C(CSc1nnc(-c2ccccc2O)o1)NC1CCCCC1` it was -5.38%.
The figure for `Cc1cc2ncn(CCCCOc3ccccc3)c2cc1C` is -2.02%.
As to `CC(C)CC(=O)c1c[nH]c(C(=O)NCc2ccccc2)c1`, the max response was -3.39%.
For `O=c1c2ccccc2nnn1CSc1nnnn1-c1ccccc1`, the max response was 67.5% (active).
The figure for `CNC(=O)c1[nH]cnc1C(=O)N[C@@H](CC(C)C)C(=O)OCc1ccccc1` is 0.929%; for `CC(C(=O)NCCc1ccc(S(N)(=O)=O)cc1)N1C(=O)CC(C)(C)Sc2ccccc21` (stereo not drawn) it is -1.15%.
In the case of `COc1ccc(C2=NN(c3ccccc3)C(c3cccs3)C2)cc1` (stereo not drawn) it was 0.803%; in that of `O=C(NCC1COc2ccccc2O1)C1(c2ccccc2)CCCC1` (stereo not drawn), -2.77%.
In the case of `COc1ccc(C2=NN(c3nc4ccccc4s3)C(=O)C2)cc1` it was 25.8% (active); in that of `O=C(CN1CCN(S(=O)(=O)c2ccc(Br)cc2)CC1)Nc1ccccc1C(=O)c1ccccc1`, -0.92%.
In the case of `CC(c1nnc(SCC(=O)Nc2sccc2C#N)n1-c1ccc(Cl)cc1)N(C)C` (stereo not drawn), the max response is -5.17%.
The figure for `O=C(Nc1ccc2c(c1)OCCO2)c1cnccn1` is 33%; for `COc1ccc(C2CC(c3ccccc3)=NN2C(=O)c2ccc(Cl)c([N+](=O)[O-])c2)cc1` (stereo not drawn) it is 12.9%.
In the case of `S=C(NCCC1=CCCCC1)Nc1ccccc1` it was 39.2% (active); in that of `COc1ccc(NC(=O)c2c(C)oc3c2CCCC3)cc1`, 23.1% (active).
The figure for `CCOC(=O)c1c(C)[nH]c(C2=NNC(=NC(C)COC)SC2)c1C` (stereo not drawn) is 42.6% (active); for `CC1(C)Cc2cccc(OCC(=O)NCc3ccccc3)c2O1` it is -11.4%; for `CCCC(=O)Nc1nnc(-c2ccccc2)o1` it is -3.55%.
As for `COc1ccc(NC(=O)N2CCCC(C(=O)Nc3ccccc3OC)C2)cc1` (stereo not drawn), the max response was -2.82%.
As for `Cc1cccc(NC(=O)c2cc([N+](=O)[O-])ccc2N2CCN(C)CC2)c1`, the max response was -4.47%.
In the case of `COc1ccc(C(=O)N2CCCCC2C(=O)Nc2ccc(-n3nc(C)cc3C)cc2)o1` (stereo not drawn) it was -1.42%; in that of `O=C(Nc1cccc(NC(=O)c2ccco2)c1)c1cnccn1`, 6.96%.
In the case of `Cc1ccc(C(=O)/C=C/c2c(C)nn(-c3ccccc3)c2Cl)cc1` it was 37.8% (active); in that of `CCC1=Nc2cc(C(=O)NCCN3CCCC3)ccc2Sc2ccc(C)cc21`, 14.2%.
In the case of `O=C(Nc1ccc(N2CCOCC2)cc1)c1ccc2c(c1)OCO2` it was 36.8% (active); in that of `CN(CC(=O)NCc1ccncc1)S(=O)(=O)c1ccc(Br)cc1`, -0.724%; in that of `O=C(NCC1CCCO1)C1CCN(C2CCN(C(=O)C3CCCCC3)CC2)CC1` (stereo not drawn), -2.3%.
`CN(C)c1ccc(CNC2C3CC4CC(C3)CC2C4)cc1` (stereo not drawn): the max response is -2.32%.
In the case of `COC(=O)c1ccc(COC(=O)c2cnccn2)cc1` it was -1.89%; in that of `COC(=O)c1cc(NS(=O)(=O)c2ccc3c(c2)c(=O)n(C)c(=O)n3C)cc(C(=O)OC)c1`, -10.6%.
For the molecule `Cc1ccc(-c2cc(=O)c3ccc(F)cc3[nH]2)cc1`, the max response was 6.8% (active).
As to `CCOc1cc(C(=S)N2CCOCC2)ccc1O`, the max response is -1.42%.
In the case of `CCn1cc(/C=C2/SC(=S)NC2=O)c(C)n1` it was 2.94%.
The figure for `COc1cccc(NC(=O)CN(C)C(=O)c2ccccc2CCc2ccccc2)c1` is -2.98%; for `COc1cc(OC)cc(C(=O)Nc2nnc(SCC(=O)NCC3CCCO3)s2)c1` (stereo not drawn) it is 5.61%; for `Cc1cc(Nc2ccc(C(=O)N3CCCCC3)cc2)c2cccc(C)c2n1` it is -1.19%.
The figure for `Cc1cc([N+](=O)[O-])ccc1NC(=O)c1ccc(NC(=O)C(C)C)cc1` is 5.74%; for `O=[N+]([O-])c1ccc2c(c1)Nc1nc3ccccc3nc1N2` it is 22.7% (active).
`COc1cccc(S(=O)(=O)NCc2ccc(C(=O)NCc3ccccn3)cc2)c1`: the max response is 1.45%.
In the case of `CCn1c(CSCc2c(Cl)cccc2Cl)n[nH]c1=S` it was 7.21%; in that of `Cc1cc(C)c2nc3nc(C)cc(C)c3c(N)c2c1`, 15.1% (active); in that of `CC1CC(C)CN(CCCNC(=O)Cn2ncc3c([nH]c4ccccc43)c2=O)C1` (stereo not drawn), -2.29%.
The figure for `C[C@H](NC(=O)C1CC(=O)N(c2ccc3c(c2)OCO3)C1)C(=O)NCc1ccco1` (stereo partly drawn) is 1.48%; for `O=C(CCc1n[nH]c(=O)[nH]c1=O)N/N=C/c1ccc(Br)o1` it is -9.24%.
Regarding `O=C(O)c1ccccc1-c1ccccc1C(=O)NCc1cccnc1`, the max response was -0.956%.
In the case of `COc1ccc2oc(-c3cccc(NC(=O)CSc4ccc(Cl)cc4)c3)nc2c1` it was 14.3% (active).
In the case of `Cc1ccc(OCC(=O)NC(C)c2ccccc2)cc1C` (stereo not drawn) it was -1.54%; in that of `Cc1nn(C)c(Oc2ccccc2)c1CCNS(=O)(=O)c1ccc(F)cc1`, -1.22%.
In the case of `O=C(N/N=C\c1ccc(-c2ccc(Cl)c(Cl)c2)o1)C(=O)N1CCCC1` it was -1.36%; in that of `Cc1cc(NC(=O)c2cc(-c3cccs3)on2)nn1Cc1ccc(Cl)cc1`, 9.8%.
As to `COc1ccc(C(=O)CC(=O)C(=O)Nc2cc([N+](=O)[O-])ccc2OC)cc1`, the max response is -2.37%.
Turning to `CCOc1cc(/C=C2/N=C(c3ccc(C(C)(C)C)cc3)OC2=O)cc(Cl)c1OS(C)(=O)=O`, the max response is -4.6%.
In the case of `O=C(CCN1C(=O)[C@@H]2Cc3ccccc3CN2C1=O)NCCc1ccccc1`, the max response was -1.26%.
The figure for `Cn1c(=O)[nH]c(=O)c2c1nc(N1CCN(C(c3ccccc3)c3ccccc3)CC1)n2CCO` is -4.67%; for `CC(CN1CCOCC1)c1ccccc1` (stereo not drawn) it is 2.67%; for `CCOC(=O)c1c(NC(=S)NC)sc2c1CCCC2` it is 20.2%.
In the case of `O=c1ccc2cc(S(=O)(=O)NCCCc3ccccc3)ccc2[nH]1` it was 0.781%; in that of `O=C1/C(=C/c2cccs2)SC(=S)N1C1CCS(=O)(=O)C1` (stereo not drawn), -0.776%.
In the case of `O=C(Nc1nnc(-c2ccccc2F)s1)c1ccccc1F` it was 17.9% (active).
Regarding `CCSc1nc2sc3c(c2c(=O)n1-c1ccc(C)cc1)CCN(C)C3`, the max response was -1.97%.
In the case of `CN1CCN(c2ccc(NC(=O)c3ccc4c(c3)OCCO4)cc2Cl)CC1` it was 39.3% (active).
In the case of `C=CCN1C(=NC(=O)COc2ccccc2)SC2CS(=O)(=O)CC21` (stereo not drawn) it was -13.1%.
Turning to `Cc1ccc(NC(=O)COc2ccc(/C=C3/NC(=O)NC3=O)cc2)cc1`, the max response was -1.82%.
In the case of `COc1ccc(N2C(=O)c3ccccc3NC2c2ccc(OC)c(CN3CCOCC3)c2)cc1` (stereo not drawn) it was 28.2% (active); in that of `CC(=O)c1ccccc1OCc1ccc(C(=O)c2ccccc2)cc1`, 2.75%.
In the case of `C/C(=N/Nc1ccc(Cl)cc1)c1cnnc(-c2ccccc2)n1` it was -2.47%; in that of `CCOC(=O)/C=C/C(=O)OCC(=O)NC(c1ccccc1)c1ccccc1`, 19.8% (active).
The figure for `CC(C)NS(=O)(=O)c1ccc(OCC(=O)NC2CCCCCC2)cc1` is 1.29%.
